The values that follow come from PubChem BioAssay (Tox21).

Unmarked numbers belong to inactive results. Results filed as inconclusive are left out. Active and inactive are the calls of the source. Unless noted, calls come from the whole dose curve; as a rule, active = well fitted curve in the direction sought with a large enough effect in the repeat runs; inconclusive = weak or mixed curves; inactive = no such curve, though single readings can be large; an effect the other way counts as inactive or inconclusive.

The target in test [1] is Luciferin 4-monooxygenase (Photinus pyralis) (UniProt P08659). As to the kind of experiment: qHTS assay to identify small molecule inhibitors of firefly luciferase (AID 1224835). Note: nearly all actives have a fitted effect of over 25% in size. Put shortly:
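Inhibition of purified Photinus luciferase is measured by luminescence. Substrate levels (D-luciferin, ATP) sit at their KM values. Each compound is tested in a concentration series.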
Background: Quantitative high-throughput screening tests each substance at several concentrations.

Test [2] can be described thus: qHTS assay to identify small molecule antagonists of the constitutive androstane receptor (CAR) signaling pathway - cell viability counter screen (AID 1224837). Note: nearly all actives have a fitted effect of over 45% in size. Put shortly: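 Fluorescence from CellTiter-Fluor served as the viability signal. Human hepatoma HepG2 cells stably bearing hCAR and CYP2B6-2.2kb received compound plus CITCO (50 nM final) for 23 hr.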
Test [3] has as its target Nuclear receptor subfamily 1 group I member 3 (Homo sapiens) (UniProt Q14994). As to the kind of experiment: qHTS assay to identify small molecule antagonists of the constitutive androstane receptor (CAR) signaling pathway (AID 1224838).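 Note: HepG2 cells stably expressing hCAR with CYP2B6 luciferase reporter stimulated by CITCO; nearly all actives have a fitted effect of over 40% in size.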 Put shortly:
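Quantitative HTS in double-stable HepG2-CYP2B6-hCAR cells. After 4 h plating, cells get compound (15 concentrations) and CITCO at 50 nM final, incubate 24 h at 37 C, then ONE-Glo luminescence is read.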

Test [4] is described as follows: qHTS assay to identify small molecule antagonists of the estrogen related receptor signaling pathway with the pleiotropic PPARgamma coactivator (PGC) from Tox21 10K library - cell viability counter screen (AID 1224840; active = well fitted cell-killing curve with a large enough effect in the repeat runs, not every such curve was filed as active; note: nearly all actives have a fitted effect of over 40% in size). Put shortly: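 Compounds in DMSO, alongside positive and negative controls, were pinned onto PGC/ERR cells (2,000 per well). Exposure lasted 17.5 hours at 37 C, followed by a 30-minute CellTiter-Fluor incubation and fluorescence reading.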

The nature of test [5]: qHTS assay to identify small molecule agonists of the hypoxia (HIF-1) signaling pathway - cell viability counter screen (AID 1224844; calls by dose curve; note: nearly all actives have a fitted effect of over 50% in size). Put shortly: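 Luminescent ATP content (CellTiter-Glo, 30 min, room temperature) served as the viability measure in HRE-bla ME-180 cells exposed to compounds for 17 hrs in low-serum medium (0.5% dialyzed FBS).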
Test [6] is described as follows: qHTS assay to identify small molecule agonists of the hypoxia (HIF-1) signaling pathway (AID 1224846; active = well fitted activation curve with a large enough effect in the signal ratio in the repeat runs, not every such curve was filed as active; the % refers to the signal ratio). The method, boiled down: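 Measured by blue/green FRET after loading CCF4-AM: beta-lactamase expressed from a hypoxia response element in ME-180 cells. Test agents were delivered in DMSO and left 17 hrs; cells had been plated 5 hrs earlier in low-serum (0.5% dialyzed FBS) medium.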

Test [7] is described as follows: qHTS assay to identify small molecule agonists of H2AX - cell viability counter screen (AID 1224847; calls by dose curve; note: top concentration of the series differs between compounds; nearly all actives have a fitted effect of over 30% in size). Put shortly: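 Cytotoxicity counter screen in wild-type CHO-K1 cells: a 3 hr compound treatment at 37C across 15 concentrations, followed by CellTiter-Glo luminescence to gauge viable cells.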
Test [8] is described as follows: qHTS RealTime-Glo MT Cell Viability Assay in HepG2 cells - 24 hour (AID 1224867). Note: nearly all actives have a fitted effect of over 50% in size. The method, boiled down:
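Real-time, nonlytic viability: 600 HepG2 cells/well mixed with NanoLuc enzyme plus prosubstrate; 5 h settle, compound (DMSO) added by pintool; luminescence monitored over 40 h at 37 C.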

Test [9] in a line: A CellTox Green Cytotoxicity Assay to monitor cytotoxicity in HEK293 cells - 0 hour (AID 1224869). Note: nearly all actives have a fitted effect of over 50% in size. Note: potency is the fitted concentration of half-maximal effect. Put shortly: (§1)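 Each value comes from one timepoint of a single continuous run in which HEK293 cells with CellTox Green were exposed to compound for up to 40 h at 37 C, dye fluorescence rising with cell death.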
Test [10] can be described thus: qHTS RealTime-Glo MT Cell Viability Assay in HepG2 cells - 40 hour (AID 1224870). Note: nearly all actives have a fitted effect of over 50% in size. Put shortly:
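Real-time viability: cells seeded at 600 per well together with NanoLuc and cell-permeant prosubstrate, compounds added after 5 h incubation. Luminescence tracked at 0, 8, 16, 24, 32 and 40 h of exposure.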

Test [11] is described as follows: qHTS assay to identify small molecule agonists of the constitutive androstane receptor (CAR) signaling pathway - cell viability counter screen (AID 1224836). Note: nearly all actives have a fitted effect of over 45% in size. The method, boiled down: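 Cells were seeded and incubated 4 hrs. Compounds were added across 15 concentrations together with PK11195 at 0.75 uM final. Plates were incubated 23 hrs at 37 C. CellTiter-Fluor was added and fluorescence measured.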

Test [12] concerns the target Thyrotropin receptor (Homo sapiens) (UniProt P16473). The test is described as follows: qHTS assay to identify small molecule agonists of the thyroid stimulating hormone receptor (TSHR) signaling pathway (AID 1224843; calls by dose curve; note: nearly all actives have a fitted effect of over 45% in size). Put shortly: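 Screening of the Tox21 10K collection used HEK293 cells engineered with TSHR at 800 cells per well. After a 30-min room-temperature compound exposure, HTRF cAMP reagents were added and fluorescence recorded 1 h later.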

Test [13] in a line: qHTS assay to identify small molecule agonists of H2AX (AID 1224845; active = well fitted activation curve with a large enough effect in the signal ratio in the repeat runs, not every such curve was filed as active; the % refers to the signal ratio). The method, boiled down: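 Phospho-H2AX Ser139 measured by HTRF (ex 320 nm; em 665 and 620 nm) after 24 hr antibody incubation. Compounds, 15 concentrations, 0.76% DMSO, were applied to CHO-K1 cells for 3hr at 37C before lysis.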
Test [14] can be described thus: qHTS RealTime-Glo MT Cell Viability Assay in HEK293 cells - 32 hour (AID 1224868). The method, boiled down:
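Cells + reagent dispensed (600 cells/well, HEK293) → 5 h at 37 C/5% CO2 → 23 nL compound in DMSO pinned → 40 h at 37 C → luminescence read at 0, 8, 16, 24, 32, 40 h.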

In test [15] the target is Nuclear receptor subfamily 1 group I member 3 (Homo sapiens) (UniProt Q14994). As to the kind of experiment: qHTS assay to identify small molecule agonists of the constitutive androstane receptor (CAR) signaling pathway (AID 1224839).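 Note: HepG2 cells stably carrying human CAR and a CYP2B6 luciferase reporter; nearly all actives have a fitted effect of over 15% in size.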 Put shortly:
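Cells were plated and incubated 4 hrs, then dosed with compounds at 15 concentrations. PK11195 was added to 0.75 uM final. After 24 hrs at 37 C, luciferase luminescence was measured.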

The nature of test [16]: A CellTox Green Cytotoxicity Assay to monitor cytotoxicity in HEK293 cells - 40 hour (AID 1224871). Note: nearly all actives have a fitted effect of over 45% in size. Put shortly:
as §1

A short description of test [17]: qHTS assay to identify small molecule antagonists of the estrogen related receptor signaling pathway with the pleiotropic PPARgamma coactivator (PGC) from Tox21 10K library (AID 1224841; call rule not given here). The method, boiled down:
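Compound exposure ran 18 hours at 37 C in PGC/ERR cells (2,000/well) that had first rested 6 hours in a 37 C/5% CO2 incubator. Luciferase activity was then detected with One-Glo after a 30-minute room-temperature step.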

The nature of test [18]: qHTS assay to identify small molecule agonists of the estrogen related receptor signaling pathway with the pleiotropic PPARgamma coactivator (PGC) from Tox21 10K library (AID 1224842). Note: nearly all actives have a fitted effect of over 15% in size. Put shortly:
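Luminescence from One-Glo (30 min, room temperature) measured after PGC/ERR cells had 18 h at 37 C with pinned compound (23 nL in DMSO). Cells had been seeded at 2,000 per well and pre-incubated 6 h.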

Test [19] in a line: qHTS assay to identify small molecule agonists of the estrogen related receptor (ERR) signaling pathway from Tox21 library (AID 1224849; calls by dose curve; note: nearly all actives have a fitted effect of over 15% in size). The following applies: ERR reporter cell line, ONE-Glo luciferase, 18 h; at 92.4 µM (top of the series) unless noted. The method, boiled down:
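We plated ERR reporter cells, waited 6 h, added compounds in DMSO by pin tool and incubated them 18 h at 37 C. ONE-Glo was then added and luminescence read after 30 min.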
% is set by controls: 0 for no effect and ±100 for the full control effect.

Chain of Thyrotropin receptor (Homo sapiens) (P16473 whole entry, looked up): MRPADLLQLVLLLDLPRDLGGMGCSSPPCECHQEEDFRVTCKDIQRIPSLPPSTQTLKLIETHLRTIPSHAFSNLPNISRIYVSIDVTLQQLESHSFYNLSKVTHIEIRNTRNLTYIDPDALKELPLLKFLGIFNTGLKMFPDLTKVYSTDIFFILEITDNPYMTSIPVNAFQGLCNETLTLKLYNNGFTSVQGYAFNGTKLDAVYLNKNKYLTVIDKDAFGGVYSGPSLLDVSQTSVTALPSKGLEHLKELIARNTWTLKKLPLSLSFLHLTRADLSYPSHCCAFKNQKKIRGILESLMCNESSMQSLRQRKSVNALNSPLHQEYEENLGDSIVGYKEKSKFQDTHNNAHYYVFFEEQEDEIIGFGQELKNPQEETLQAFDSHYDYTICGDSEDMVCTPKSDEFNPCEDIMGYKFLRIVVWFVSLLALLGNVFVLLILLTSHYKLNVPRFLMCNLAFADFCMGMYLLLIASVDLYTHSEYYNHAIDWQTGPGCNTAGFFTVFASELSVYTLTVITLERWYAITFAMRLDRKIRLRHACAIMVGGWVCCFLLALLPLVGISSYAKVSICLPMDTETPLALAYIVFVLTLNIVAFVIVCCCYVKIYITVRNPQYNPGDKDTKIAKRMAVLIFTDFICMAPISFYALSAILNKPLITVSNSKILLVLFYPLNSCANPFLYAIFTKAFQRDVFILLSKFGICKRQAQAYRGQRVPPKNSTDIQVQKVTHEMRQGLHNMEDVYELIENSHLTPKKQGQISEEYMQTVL
Chain of Luciferin 4-monooxygenase (Photinus pyralis) (P08659 whole entry, looked up): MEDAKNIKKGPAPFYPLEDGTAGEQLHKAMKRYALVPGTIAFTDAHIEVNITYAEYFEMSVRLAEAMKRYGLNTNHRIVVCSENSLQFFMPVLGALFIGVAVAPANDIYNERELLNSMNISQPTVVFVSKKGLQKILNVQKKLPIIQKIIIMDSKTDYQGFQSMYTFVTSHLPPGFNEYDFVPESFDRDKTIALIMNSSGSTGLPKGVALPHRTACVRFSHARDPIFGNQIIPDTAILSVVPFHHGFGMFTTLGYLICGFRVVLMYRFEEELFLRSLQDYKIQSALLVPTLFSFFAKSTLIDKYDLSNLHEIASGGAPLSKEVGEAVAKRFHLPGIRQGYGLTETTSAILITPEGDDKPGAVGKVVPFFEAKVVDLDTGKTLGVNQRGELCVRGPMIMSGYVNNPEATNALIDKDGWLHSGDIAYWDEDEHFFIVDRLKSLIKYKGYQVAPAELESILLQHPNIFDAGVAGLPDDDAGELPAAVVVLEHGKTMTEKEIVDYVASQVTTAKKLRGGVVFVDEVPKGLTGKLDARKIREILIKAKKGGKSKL
Chain of Nuclear receptor subfamily 1 group I member 3 (Homo sapiens) (Q14994 whole entry, looked up): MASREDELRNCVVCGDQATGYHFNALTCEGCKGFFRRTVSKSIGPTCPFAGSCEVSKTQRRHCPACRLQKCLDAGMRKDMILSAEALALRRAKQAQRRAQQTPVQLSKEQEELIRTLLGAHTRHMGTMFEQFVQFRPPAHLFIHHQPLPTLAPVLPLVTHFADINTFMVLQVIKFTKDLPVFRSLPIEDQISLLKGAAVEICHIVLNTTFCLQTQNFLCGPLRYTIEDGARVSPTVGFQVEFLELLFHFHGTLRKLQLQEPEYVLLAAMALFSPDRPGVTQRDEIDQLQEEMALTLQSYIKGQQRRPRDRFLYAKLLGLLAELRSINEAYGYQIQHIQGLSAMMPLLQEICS

In the case of `CN1C(=S)CN=C(c2ccccc2)c2cc(Cl)ccc21`, the Potency result in [1], in test [2], in test [3], in test [4], in test [5] and in test [7] was “inactive” each time. Moreover, the Potency entry in test [8] and in [10] was “inactive” in each case. Also, the outcome in test [6] was inactive. Also, the Potency in test [9] was 5.35 µM (active).

Take `OC(Cn1cncn1)(c1ccc(F)cc1)c1ccccc1F` (stereo not drawn): the Potency entry in test [1], in test [11], in test [4], in [12], in test [5] and in test [13] was “inactive” in each case. Further, the Potency result in test [8], in [14], in test [9] and in test [10] was “inactive” throughout. The result in test [6] was inactive.

On to `CCC1(c2ccccc2)C(=O)NC(=O)NC1=O`, for which the Potency result in [1], in [2], in test [3], in test [15], in [4] and in test [12] was “inactive” throughout. Further, the Potency entry in test [5], in test [13], in test [7], in test [8], in [9] and in test [10] was “inactive” throughout. Further, in test [6], the call was inactive.

On to `CCCCP(CCCC)CCCC`, for which the Potency result in [1], in [11], in [4], in test [12], in [5] and in [13] was “inactive” in each case. The Potency result in [7], in test [8], in test [9], in [10] and in [16] was “inactive” throughout. The call in test [6] was inactive.

As for `CC(C)(C)C(=O)C(Oc1ccc(Cl)cc1)n1cncn1` (stereo not drawn), the Potency entry in test [1], in test [11], in test [3], in test [4], in [5] and in test [13] was “inactive” throughout. For the same compound, the Potency entry in test [7], in [8], in test [9], in [10] and in [16] was “inactive” throughout.

As for `CCCCOC(=O)c1ccccc1C(=O)O`, the Potency entry in test [1], in [2], in [3], in test [4], in [13] and in test [7] was “inactive” each time. The Potency result in test [8], in test [14], in [9] and in [10] was “inactive” in each case. Also, the compound was called inactive in test [6].

For the compound `C=CC1CC=CCC1` (stereo not drawn), the Potency entry in test [1], in test [2], in test [3], in [15], in [4] and in test [12] was “inactive” in each case. In addition, the Potency entry in test [5], in [13], in test [7], in [8], in test [14] and in test [9] was “inactive” throughout. The Potency result in [10] is “inactive”. Further, in test [6], the outcome was inactive.

In the case of `COc1cc(OC)nc(NC(=O)NS(=O)(=O)c2ncccc2C(=O)N(C)C)n1`, the Potency entry in [1], in [2], in test [3], in test [15], in test [4] and in [12] was “inactive” throughout. Moreover, the Potency entry in [5], in test [13], in test [7], in test [8], in [14] and in test [9] was “inactive” each time. Further, the Potency entry in test [10] and in test [16] was “inactive” each time. Also, the compound was classed as inactive in [6].

In the case of `COC(=O)C(C)Oc1ccc(Oc2ccc(Cl)cc2Cl)cc1` (stereo not drawn), the Potency result in [1], in test [2], in test [3], in [4], in test [17] and in [5] was “inactive” each time. Besides, the Potency result in [13], in test [7], in [8], in [14], in test [9] and in [10] was “inactive” in each case. The Potency result in [16] is “inactive”. Moreover, the compound was classed as inactive in test [18] and in test [6]. Further, in [19], the activity change, positive = activation is -14.6%.
